{
  "source": "PubChem BioAssay (NCI)",
  "experiment": "NCI Yeast Anticancer Drug Screen. Data for the sgs1 strain (AID 173);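 further: 0% = growth of vehicle-only control cultures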",
  "settings": "S. cerevisiae sgs1 mutant, active compounds read high",
  "experimental": "Growth inhibition of yeast strains with defined genetic alterations is measured as a screen for potential anti-cancer activity. Selected strains with alterations in DNA damage repair or cell cycle control were exposed to compounds and growth inhibition was measured relative to vehicle treated controls. The strain used in this assay is sgs1",
  "note": "Compounds without any hit were thinned out: in the full panel of roughly 79,000, 15% have a hit. Values without a mark were called inactive. Activity calls are given as the source filed them. No stated cut-off is given here; in the data, active means growth inhibition above about 70%; inactive means the rest.",
  "data": [
    {"smiles": "CC(C)OC(=O)NNc1cccc(Cl)c1", "values": [
      {"measurement": "growth inhibition", "setting": "at 1.2 µM", "result": 2, "unit": "%"},
      {"measurement": "growth inhibition", "setting": "at 3.7 µM", "result": 23, "unit": "%"},
      {"measurement": "growth inhibition", "setting": "at 11.0 µM", "result": "97% (active)"},
      {"measurement": "growth inhibition", "setting": "at 33.0 µM", "result": "98% (active)"},
      {"measurement": "growth inhibition", "setting": "at 100.0 µM", "result": "98% (active)"}
    ]},
    {"smiles": "CC/C(=C(\\c1ccccc1)c1ccc(OCC[N+](C)(C)C)cc1)c1ccccc1", "values": [
      {"measurement": "growth inhibition", "setting": "at 1.2 µM", "result": -7, "unit": "%"},
      {"measurement": "growth inhibition", "setting": "at 3.7 µM", "result": 65, "unit": "%"},
      {"measurement": "growth inhibition", "setting": "at 11.0 µM", "result": "99% (active)"},
      {"measurement": "growth inhibition", "setting": "at 33.0 µM", "result": "99% (active)"},
      {"measurement": "growth inhibition", "setting": "at 100.0 µM", "result": "99% (active)"}
    ]},
    {"smiles": "CN(C)N=Nc1ccc(N(C)C)cc1", "values": [
      {"measurement": "growth inhibition", "setting": "at 1.2 µM", "result": 0, "unit": "%"},
      {"measurement": "growth inhibition", "setting": "at 3.7 µM", "result": 4, "unit": "%"},
      {"measurement": "growth inhibition", "setting": "at 11.0 µM", "result": 6, "unit": "%"},
      {"measurement": "growth inhibition", "setting": "at 33.0 µM", "result": 15, "unit": "%"},
      {"measurement": "growth inhibition", "setting": "at 100.0 µM", "result": 28, "unit": "%"}
    ]},
    {"smiles": "C1=CCN([B-](c2ccccc2)[C+]2CCCCC2)C=C1", "values": [
      {"measurement": "growth inhibition", "setting": "at 1.2 µM", "result": -2, "unit": "%"},
      {"measurement": "growth inhibition", "setting": "at 3.7 µM", "result": -2, "unit": "%"},
      {"measurement": "growth inhibition", "setting": "at 11.0 µM", "result": 6, "unit": "%"},
      {"measurement": "growth inhibition", "setting": "at 33.0 µM", "result": "92% (active)"},
      {"measurement": "growth inhibition", "setting": "at 100.0 µM", "result": "99% (active)"}
    ]},
    {"smiles": "COc1ccc(C2CC(C)(N3CCCC3)Oc3cc4c(cc32)OCO4)cc1", "note": "(stereo not given)", "values": [
      {"measurement": "growth inhibition", "setting": "at 1.2 µM", "result": -4, "unit": "%"},
      {"measurement": "growth inhibition", "setting": "at 3.7 µM", "result": 9, "unit": "%"},
      {"measurement": "growth inhibition", "setting": "at 11.0 µM", "result": -18, "unit": "%"},
      {"measurement": "growth inhibition", "setting": "at 33.0 µM", "result": 17, "unit": "%"},
      {"measurement": "growth inhibition", "setting": "at 100.0 µM", "result": "83% (active)"}
    ]},
    {"smiles": "CCCCCCCCCCCCCCCCCCNc1nc(=O)n(C2CC(OP(=O)(O)OCC3OC(n4cc(F)c(=O)[nH]c4=O)CC3O)C(CO)O2)cc1F", "note": "(stereo not given)", "values": [
      {"measurement": "growth inhibition", "setting": "at 1.2 µM", "result": 1, "unit": "%"},
      {"measurement": "growth inhibition", "setting": "at 3.7 µM", "result": -5, "unit": "%"},
      {"measurement": "growth inhibition", "setting": "at 11.0 µM", "result": -9, "unit": "%"},
      {"measurement": "growth inhibition", "setting": "at 33.0 µM", "result": 22, "unit": "%"},
      {"measurement": "growth inhibition", "setting": "at 100.0 µM", "result": "78% (active)"}
    ]},
    {"smiles": "CCOC(=O)/C(=C/c1cccc(Cl)c1)N(CC)CC", "values": [
      {"measurement": "growth inhibition", "setting": "at 1.2 µM", "result": 26, "unit": "%"},
      {"measurement": "growth inhibition", "setting": "at 3.7 µM", "result": 30, "unit": "%"},
      {"measurement": "growth inhibition", "setting": "at 11.0 µM", "result": 41, "unit": "%"},
      {"measurement": "growth inhibition", "setting": "at 33.0 µM", "result": 62, "unit": "%"},
      {"measurement": "growth inhibition", "setting": "at 100.0 µM", "result": "96% (active)"}
    ]},
    {"smiles": "ClCCCOc1c(Cl)cc(Cl)cc1Cl", "values": [
      {"measurement": "growth inhibition", "setting": "at 1.2 µM", "result": -15, "unit": "%"},
      {"measurement": "growth inhibition", "setting": "at 3.7 µM", "result": -22, "unit": "%"},
      {"measurement": "growth inhibition", "setting": "at 11.0 µM", "result": -21, "unit": "%"},
      {"measurement": "growth inhibition", "setting": "at 33.0 µM", "result": -5, "unit": "%"},
      {"measurement": "growth inhibition", "setting": "at 100.0 µM", "result": 10, "unit": "%"}
    ]}
  ]
}
